Reference: PubChem BioAssay AID652105 (National Center for Advancing Translational Sciences (NCATS), 2013)
Out of some 330,000 compounds screened, about 4,100 (1.2%) were called active. About 2% were inconclusive and are not listed. The sample as a whole holds a higher share of actives than the screen did. A number with no mark means an inactive call. The calls were made as follows: active = max response of -50% or lower; inconclusive = between -30% and -50%; inactive = -30% or higher.
% is scaled to controls: 0 for no effect and ±100 for the full control effect.
Also: value at the top dose of about 77 µM.

Each molecule was assayed against Phosphatidylinositol 5-phosphate 4-kinase type-2 alpha (Homo sapiens) (UniProt P48426) (assay: qHTS for Inhibitors of phosphatidylinositol 5-phosphate 4-kinase (PI5P4K)). Details: PI5P4Kalpha enzyme, ADP-Glo luminescence, 60 min; hits give low values.
Sequence of Phosphatidylinositol 5-phosphate 4-kinase type-2 alpha (Homo sapiens) (P48426 whole entry, looked up, canonical isoform): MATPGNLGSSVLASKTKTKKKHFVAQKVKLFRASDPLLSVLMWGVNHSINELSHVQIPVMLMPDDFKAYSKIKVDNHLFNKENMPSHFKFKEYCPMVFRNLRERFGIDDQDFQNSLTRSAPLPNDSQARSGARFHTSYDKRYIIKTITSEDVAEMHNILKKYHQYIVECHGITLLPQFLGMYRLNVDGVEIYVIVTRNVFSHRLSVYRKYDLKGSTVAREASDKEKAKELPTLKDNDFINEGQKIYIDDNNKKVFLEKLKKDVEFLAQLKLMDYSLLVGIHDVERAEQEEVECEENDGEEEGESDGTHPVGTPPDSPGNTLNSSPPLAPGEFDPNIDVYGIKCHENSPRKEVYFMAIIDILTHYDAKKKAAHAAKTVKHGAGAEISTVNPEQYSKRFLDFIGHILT
Text: In addition to finding PI5P, we discovered the type II phosphatidylinositol 5-phosphate 4-kinase (PI5P4K) family (alpha, beta, gamma isoforms) that catalyze the conversion of PI5P to PI(4,5)P2. Alternatively, PI(4,5)P2 can also be synthesized through phosphatidylinositol-4-phosphate (PI4P) by the type I phosphatidylinositol 4-phosphate 5-kinases (PI4P5K). These PI5P4K enzymes therefore represent one way by which cells can regulate endogenous PI5P levels and play important roles in insulin signaling and in stress responses.
This proposal aims to identify and optimize specific modulators of human PI5P4K, phosphatidylinositol-5-phosphate 4-kinase (Type II PIPK), a family of kinases that regulate AKT signaling and tumor cell growth. In this project we aim to identify inhibitors of human PI5P4K using a quantitative high-throughput screening approach against the MLSMR containing ~400,000 small molecules.
NIH Chemical Genomics Center [NCGC]
NIH Molecular Libraries Probe Centers Network [MLPCN]
Assay Submitter (PI): Atsuo Sasaki, Beth Israel Deaconess Medical Center
2 microL of PI5P4Kalpha/substrate buffer (columns 1-2, 5-48) are dispensed into Greiner white solid bottom 1536-well assay plates; column 3 receives only PI5P4Kalpha buffer as 0x substrate controls; column 4 receives only substrate buffer as 0x PI5P4Kalpha controls. Final assay buffer consists of 0.038 M HEPES pH 7.4, 0.28 mM EGTA, 0.1% CHAPS, and 5% DMSO (final concentration). Compounds are then transferred via Kalypsys pin tool equipped with 1536-pin array (10 nL slotted pins, V&P Scientific, San Diego, CA). Following addition of compound, 1 microL of ATP (5 microM final concentration, all columns) is added to initiate the reaction. ATP is diluted in an assay buffer consisting of 0.02 M HEPES pH 7.4, 60 mM MgCl2, 15 microM ATP, and 0.1% CHAPS. The plates are then incubated at room temperature for 60 minutes. ADP-Glo reagent 1 is added (2 microL) and plates incubated for 45 minutes, before ADP-Glo reagent 2 (4 microL) is added and plates incubated for 30 minutes. They are then transferred to a ViewLux high-throughput CCD imager (PerkinElmer) wherein single end-point measurements of luminescence are acquired using a clear filter.
`Cc1ccc(Cn2c(C)nc3c(c2=O)c2nc4ccccc4nc2n3Cc2ccco2)cc1` was tested, and the max response was -62.3% (active).
`O=C(CSc1nnc(SCc2ccc(F)cc2)s1)Nc1ccc(C(=O)O)cc1` was tested, and the max response was -51.9% (active).
`C[N+](C)(CCCCCC[N+](C)(C)CCCN1C(=O)c2cccc3cccc(c23)C1=O)CCCN1C(=O)c2cccc3cccc(c23)C1=O` was tested, and the max response was -72.8% (active).
`CC1(C)OC(=O)C2=C(C[C@@H](C3CC3)O[C@H]2c2ccc(Cl)cc2)O1` showed a max response of 8.12%.
`O=C(N/N=C/c1cc(Br)c(O)c([N+](=O)[O-])c1)C(O)(c1ccccc1)c1ccccc1` was tested, and the max response was -58.4% (active).
In the case of `CN(C(=O)c1ccccn1)c1nnc(-c2ccccn2)s1`, the max response is reported as 3.64%.
For `Cn1c(SCC(=O)NC2CCCCC2)nnc1-c1cc2ccccc2o1`, the max response was 1.01%.
Work on `CC(C)(C)C1C/C(=C/c2ccco2)C(=O)/C(=C/c2ccco2)C1` (stereo unspecified) yielded a max response of -12.4%.
With `OC[C@@H]1CN(Cc2ccc3c(c2)OCO3)C[C@H](n2cnc3c(NCc4ccco4)ncnc32)O1` the max response was -4.15%.
In the case of `CN(C)/N=C/c1cc(Cl)cc([N+](=O)[O-])c1O`, the max response is reported as -13.3%.
Work on `CCOC(=O)C1C(C)C(C(C)(C)C)N(S(=O)(=O)c2ccc(C)cc2)C1c1ccccc1` (stereo unspecified) yielded a max response of 6.25%.
`CC(C)N(Cc1nnc(-c2ccccc2Br)o1)C(=O)c1cc(Cl)nc2ccccc12` gave a max response of 9.3%.
`O=C(c1ccccc1)N1CCN(c2cc(-c3ccccc3)nc3cc(-c4cccc(Cl)c4)nn23)CC1` showed a max response of 6.72%.
Molecule `CCC(CC)C(C(=O)NC1CCCC1)N1CCN(c2cc(C)nc3ccccc23)CC1` (stereo unspecified) has a max response of -1.13%.
`CCCNC(=O)C1(C)CCCN(C(=O)c2oc3ccccc3c2C)C1` (stereo unspecified) gave a max response of -7.4%.
Molecule `CCCNC(=O)c1cc2c(c(-c3cccc(-c4ccc(C#N)cc4)c3)n1)[C@@H](CCO)N(C(=O)CC)C2` has a max response of -0.337%.
Work on `CC(OC(=O)CNC(=O)c1ccc(Cl)c([N+](=O)[O-])c1)C(=O)NCc1ccco1` (stereo unspecified) yielded a max response of -12%.
For `S=c1[nH]nc(-c2cc(-c3ccccc3)n[nH]2)n1/N=C/c1c2ccccc2cc2ccccc12`, the max response was -58.9% (active).
`CN(CC(=O)Nc1cccc(F)c1)C(=O)CC1CCCC1` was tested, and the max response was 2.62%.
`CCCCC[C@H](C)N1C[C@@H](COCc2ccccc2)Oc2cc(N3CC[C@@H](N(C)C)C3)ccc2S1(=O)=O` showed a max response of 27.1%.
In the case of `CCSc1nc(O)c(C(c2cccc(OC)c2)c2c(O)nc(SCC)[nH]c2=O)c(=O)[nH]1`, the max response is reported as -58.8% (active).
For `Cc1ccccc1Nc1nnc(SCC(=O)c2cc3ccccc3o2)s1`, the max response was -19.3%.
Molecule `Fc1ccc(/C=N/n2c(COc3ccccc3)n[nH]c2=S)cc1` has a max response of 5.11%.
Molecule `O=C(NC1=CC(=O)c2ccccc2C1=O)c1ccccc1` has a max response of -2.02%.
For `O=C(Cc1c(F)cccc1Cl)Nc1ccc(-n2cnnn2)cc1`, the max response was 4.15%.
For `CC(=O)c1ccc(Nc2nc(C(N)c3ccccc3Cl)cs2)cc1` (stereo unspecified), the max response was 1.57%.
Molecule `COc1ccc(OC)c(C(O)c2ncc(-c3cccc(C(F)(F)F)c3)[nH]2)c1` (stereo unspecified) has a max response of -2.56%.
`COc1ccc(C(C(=O)NCc2ccccc2)n2c(=O)c(-c3ccccc3)nc3ccccc32)cc1` (stereo unspecified) was tested, and the max response was 7.1%.
For `C/C(=N\NC(=O)c1ccc(NS(=O)(=O)c2cccs2)cc1)c1ccc2ccccc2c1`, the max response was -63% (active).
In the case of `Cc1ccc(C(=O)Nc2ccc3c(c2)OCO3)cc1S(=O)(=O)N1CCCCC1`, the max response is reported as 0.934%.
Work on `CC(=O)OC[C@@H]1CN(Cc2ccccc2)C[C@H](n2cnc3c(NCc4ccco4)ncnc32)O1` yielded a max response of -7.06%.
`N#CC1=C(N)Oc2[nH]c(=S)[nH]c(=O)c2C12C(=O)Nc1ccccc12` (stereo unspecified) was tested, and the max response was -89.2% (active).
In the case of `CCN1CCN(CCNC(=O)c2ccc3c(c2)NC(=O)/C(=C\c2cccc(Cl)c2)S3)CC1`, the max response is reported as -64.1% (active).
With `CC(Sc1nnnn1C1CCCCC1)C(=O)O` (stereo unspecified) the max response was -91% (active).
In the case of `CC(=O)c1nn(-c2ccccc2)c(=Nc2ccccc2)cc1C`, the max response is reported as -0.302%.
`CC(=O)c1c(C)[nH]c(=S)c(C#N)c1-c1ccc(F)cc1` was tested, and the max response was -20.4%.
With `Cc1ccc(S(=O)(=O)N2CCN(CC(=O)N/N=C/c3cc([N+](=O)[O-])ccc3Cl)CC2)cc1` the max response was 4.76%.
Work on `O=C(c1ncn2c1c(=O)[nH]c1ccccc12)N1CCc2ccccc2C1` yielded a max response of -1.33%.
With `COc1ccc(C(NC(=O)C2CCN(CCCc3ccccc3)CC2)c2cccs2)cc1` (stereo unspecified) the max response was -1.92%.
With `O=C(NC1CCCC1)C1c2ccccc2OCC(=O)N1Cc1ccccc1` (stereo unspecified) the max response was -0.138%.
Work on `Nn1c(SCC(=O)Nc2nccs2)nnc1-c1ccco1` yielded a max response of -11.2%.
Work on `CC1(C(=O)NCc2ccc(F)c(F)c2)Cc2c(-c3ccc4c(c3)OCO4)ccnc2O1` (stereo unspecified) yielded a max response of 0.999%.
Molecule `CC1(C(=O)NS(=O)(=O)c2ccc(C#N)cc2)CCN1C(=O)CC1CCCC1` (stereo unspecified) has a max response of 0.461%.
Molecule `CCC(c1nc2ccccc2[nH]1)n1c(=O)c(-c2cccs2)nc2ccccc21` (stereo unspecified) has a max response of 1.88%.
In the case of `CCOC(=O)C[C@H]1c2ccc(C(F)(F)F)cc2S(=O)(=O)N1c1ccccc1`, the max response is reported as 2.77%.
`Cc1nc(C(F)(F)F)ccc1C(=O)N1CCC1(C)C(=O)NS(=O)(=O)c1ccc(F)cc1F` (stereo unspecified) was tested, and the max response was -1.9%.
